Data: PubChem BioAssay AID651820 (National Center for Advancing Translational Sciences (NCATS), 2012)
Screen size: about 340,000 compounds; about 12,000 (3.5%) were called active. Not shown: some 18% with an inconclusive outcome. The full list was thinned out, with actives kept by preference. Unmarked numbers belong to inactive results. Calls follow the shape of the dose curve; as a rule, active = well fitted inhibition curve with a large enough effect; inconclusive = small, poorly fitted or top-dose-only effect, or another doubt; inactive = no such curve, though single readings can be large or run the other way.

Experiment: qHTS Assay for Inhibitors of Hepatitis C Virus (HCV)
Settings: Huh7.5.1 HCVcc-Cre infection, luciferase reporter, 44 h; series mostly up to 41.8 µM; activity change, negative = inhibition: at the top concentration
Procedure, shortened: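 HCVcc-Cre virus at an moi near 0.5 was added right after compound to cells cultured 4 h from seeding (1,000 cells/well). Luciferase activity was determined 44 h later, 15 min after substrate addition at RT.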
% is scaled to controls: 0 for no effect and ±100 for the full control effect; potency is read from the fitted curve at half-maximal effect.

Compound	activity change, negative = inhibition	Potency
O=C(/C=C/c1cccc([N+](=O)[O-])c1)OCC(=O)N1CCOCC1	-1.47%	
O=C(Nc1ccncc1)c1ccc(Cl)c([N+](=O)[O-])c1	-0.941%	
COc1cc(C(=O)NCc2nnc(SCC(=O)c3ccc(Cl)cc3)o2)cc(OC)c1OC	-20.9%	
Cc1ccc(S(=O)(=O)N2CCCCC2)cc1C(=O)N1CCN(CCO)CC1	-5.13%	
OC(COc1ccccc1)CN1CCN(c2cccc(Cl)c2)CC1 (stereo not drawn)	13.3%	
Cc1c(O)c(C)c2c(c1O)C(=O)C[C@@H](c1ccccc1)O2	-1.63%	
CC(OC(=O)CNC(=O)c1cccc(F)c1)C(=O)NC1CCCCC1C (stereo not drawn)	-18.8%	
CC(=O)N(C)c1ccc(NC(=O)Nc2cccc3ccccc23)cc1		12.6 µM (active)
Clc1c(OCCCn2ccnc2)ccc2ccccc12		14.1 µM (active)
CN(C(=O)c1cccc(NC(=O)Cc2cccc(NC(=O)C3CCCN(C(=O)C4CC4)C3)c2)c1)C1CCC1 (stereo not drawn)	-22.6% [at 8.37 µM]	
O=C(Cc1ccccc1)NNC(=O)C1CCN(c2ncccn2)CC1	-20.5%	
Cc1ccc(C)c(NC(=O)C2Cc3ccccc3CN2C(=O)OCc2ccccc2)c1 (stereo not drawn)		10 µM (active)
O=C(N=C1SC2CS(=O)(=O)CC2N1c1ccccc1)c1ccccc1 (stereo not drawn)	4.87%	
CN(CC(=O)Nc1ccc(Cl)c(C(F)(F)F)c1)C(=O)CCC(=O)c1ccccc1		11.2 µM (active)
COc1ccc(C2C3=C(CCCC3=O)N(CC(=O)O)C3=C2C(=O)CCC3)cc1	13.3%	
CCCCC/C=C/C1=CC(=O)C[C@H](c2ccc(Cl)cc2)C1	-4.66%	
Oc1ccc2ccccc2c1N=Nc1nccs1		8.91 µM (active)
CC1CCCCC1NC(=O)Cn1cnc2c1c(=O)n(C)c(=O)n2C (stereo not drawn)	-3.41%	
Cc1ccc(NC(=O)c2cccc(S(=O)(=O)N3CCCc4ccccc43)c2)nc1		10 µM (active)
CCN(C(=O)COC(=O)CCC(=O)c1cccs1)C1CCCCC1	6.03%	
CCOC(=O)c1ccc(NC(=O)C2CC(=O)N(c3ccc4c(c3)OCCO4)C2)cc1 (stereo not drawn)	7.75%	
CC[C@@H]1Cc2cc(O)ccc2C2=C1c1ccc(O)cc1C[C@H]2CC		3.16 µM (active)
Cc1c(NC(=O)CSc2nnc(-c3cccnc3)n2N)c(=O)n(-c2ccccc2)n1C	26.7%	
O=C1NCCn2nc3ccccc3c21	-0.139%	
O=S1(=O)CSCS(=O)(=O)C1	4.27%	
COc1cccc(CC(=NO)c2cccc(OC)c2)c1	0.648%	

Compound	activity change, negative = inhibition	Potency
CCOC(=O)N1CCN(C(c2cccnc2)c2ccc3cccnc3c2O)CC1 (stereo not drawn)	-17.6%	
CC1CCN(Cc2nc(-c3ccc(Cl)cc3)no2)CC1	5.28%	
O=C(c1ccc2c(c1)C(=O)N(c1ccc(Cl)cc1)C2=O)N1CCN(c2ccccn2)CC1	-1.51%	
CCOC(=O)c1ccccc1OC(=O)Oc1ccccc1C(=O)OCC	-20.5%	
COc1ccc(/C=N/Nc2ncnc3sc4c(c23)CCCC4)cc1O		11.2 µM (active)
COc1ccc(S(=O)(=O)NCCCCOc2ccc(Cl)cc2)cc1		25.1 µM (active)
CCn1c(COc2ccc(OC)cc2)nnc1SCC(=O)Nc1cc(OC)ccc1OC		1.26 µM (active)
COc1cc(/C=N\Nc2nc(-c3cccs3)c(NC(C)=O)s2)ccc1O	7.87%	
O=C(c1ccc2c(c1)N(Cc1ccc(F)cc1)C(=O)CS2)N1CCOCC1	14.1%	
Cc1c[n+]([O-])ccc1[N+](=O)[O-]	-10.3%	
CC(NC(=O)CSc1nc2c(cc1C#N)CN(C)CC2)c1ccccc1 (stereo not drawn)	-20.5%	
O=C(c1cnccn1)N1CCN(S(=O)(=O)c2cccc(Cl)c2)CC1	5.65%	
O=[N+]([O-])c1cc(C(F)(F)F)ccc1NCCc1ccncc1	-0.741%	
O=C(CSc1nc2ccccc2c(=O)n1-c1ccccc1F)N1CCOCC1	9.53%	
CC(C)N(Cc1nnc(-c2ccc(Cl)cc2)o1)C(=O)C1=COCCO1	-0.237% [at 8.37 µM]	
O=C(c1cccc(S(=O)(=O)N2CCCCCC2)c1)N1CCN(Cc2ccccc2)CC1	-17.4%	
CN(C)S(=O)(=O)c1ccc(Oc2ccc(S(=O)(=O)N(C)C)cc2)cc1		11.2 µM (active)
O=C(CCC(=O)c1ccccc1)NCc1cccc(C(F)(F)F)c1	-0.719%	
CCS(=O)(=O)c1cc([N+](=O)[O-])c(Sc2ccccc2N)s1		7.08 µM (active)
Cc1nn2c(NCCN(C)C)c3c(nc2c1-c1ccccc1)CCC3		12.6 µM (active)
CCOc1cc(NC(=S)NCc2ccco2)c(OCC)cc1NC(=O)c1ccco1		2.82 µM (active)
Cc1cccc(NC(=O)Nc2ccc(OCc3ccccc3)cc2)n1	-13.2%	
CN[C@H](C(=O)NC[C@H]1O[C@@H](n2cnc3c(N)ncnc32)[C@H](O)[C@@H]1O)[C@@H](C)OCc1ccccc1	49.9%	
O=C(NCc1ccccc1Cl)C1CCN(S(=O)(=O)N2CCOCC2)CC1	-1.58%	
Cc1sc2nc(CSCC(=O)NC3CCCCC3)[nH]c(=O)c2c1C	6.44%	
Cc1cc(C)c(C=NNc2nc3c([nH]2)c(=O)n(C)c(=O)n3C)c(C)c1	-8.43%	

Compound	activity change, negative = inhibition	Potency
CCc1nnc(NC(=O)C2CCN(C(=O)c3ccccc3C)CC2)s1	14.9%	
Cc1cc(C)c(C)c(S(=O)(=O)N2CCN(C(=O)c3ccc4c(=O)n5c(nc4c3)CCC5)CC2)c1C	-7.77%	
C#CCOCCOCCOCCNc1nc(N2CCOCC2)nc(N2CCN(C(=O)[C@H](Cc3ccc(O)cc3)n3cc(CCO)nn3)CC2)n1	17.4%	
COc1cccc(N(C(=O)C2COc3ccccc3O2)C(C(=O)NC2CCCCC2)c2ccc(O)cc2)c1 (stereo not drawn)	-7.1%	
CCOC(=O)C1CCCN(C(=O)CSc2nnc3nc(C)cc(C)n23)C1 (stereo not drawn)	-5.06%	
O=C(Nc1nc(-c2ccncc2)cs1)C1COc2ccccc2O1 (stereo not drawn)	-28%	
COc1ccc(CNC(=O)C2CCN(S(=O)(=O)N3CCOCC3)CC2)cc1	14.1%	
COCCn1cnnc1SCC(=O)Nc1cccc(S(=O)(=O)N2CCCCC2)c1	-6.89%	
CC(=O)Nc1ccc(-c2nc3ccccc3o2)cc1	-1.93%	
COc1ccccc1C(=O)NCCC(=O)NN1C(=O)NC2(CCCCC2)C1=O	19.8%	
Cc1noc(C)c1S(=O)(=O)N(C)C[C@H]1Oc2c(NC(=O)Nc3ccc4c(c3)OCO4)cccc2C(=O)N([C@H](C)CO)C[C@@H]1C	7.05%	
CC(=O)Nc1ccc(C(=O)Nc2cc(S(=O)(=O)N3CCOCC3)ccc2N2CCOCC2)cc1	-10.7%	
O=C(N/N=C/c1ccc2c(c1)OCO2)c1ccc(Cn2cc([N+](=O)[O-])cn2)o1	5.24%	
CCOC(=O)C1=C(C)N=C2c3ccccc3C(=O)C2C1c1ccc(Br)cc1 (stereo not drawn)	-21.8%	
O=C(Nc1ccc2sc3ccccc3c(=O)c2c1)c1ccccc1Cl		3.55 µM (active)
O=C(NN1CCOCC1)c1cccc(F)c1	28%	
Cn1c(=O)cc(SCC(=O)N2CCCC2)c2cc(Cl)ccc21		10 µM (active)
CC1(C)Cc2ccccc2-c2[nH]c(=S)[nH]c(=O)c21	25.9%	
COc1cccc(NC(=O)C(=O)c2cn(CC(=O)N3CCOCC3)c3ccccc23)c1		11.2 µM (active)
CCC(C)N(C(=O)CSc1ncnc2c1cnn2-c1ccccc1)C1CCS(=O)(=O)C1 (stereo not drawn)		14.1 µM (active)
CCCOc1ccc(N/C=C/C(=O)C(C)(C)C)cc1	3.9%	
Nn1c(SCC(=O)Nc2nccs2)nnc1-c1ccco1	-1.79%	
CCC1CCCCN1CCCNC(=O)Cn1nc(-c2ccccc2)ccc1=O (stereo not drawn)	5.92%	
CCOC(=O)c1c(NC(=S)NC(=O)c2ccco2)sc2c1CCCC2	-9.06%	
CCOC(=O)c1[nH]c2c(c1-c1ccccc1)C(=O)CC(c1ccc(Cl)cc1)C2 (stereo not drawn)	11.8%	
O=c1[nH]c(N2CCOCC2)nc2ccccc12	9.82%	

Compound	activity change, negative = inhibition	Potency
O=C(Nc1cccc(S(=O)(=O)NC2=NCCC2)c1)c1ccc(F)cc1F	-7.06%	
N=C1c2ccccc2-c2ccccc21	8.98%	
O=C(CCc1nc2sc3c(c2c(=O)[nH]1)CCCC3)NCC(=O)Nc1ccccc1Br	16.5%	
Cc1cc(C)c(S(=O)(=O)NCC(c2ccc3c(c2)OCO3)N2CCOCC2)c(C)c1 (stereo not drawn)	13.2%	
C#CCOCCOCCOCCNc1nc(N2CCN(C(=O)[C@H](CCC(=O)O)n3cc(CN)nn3)CC2)nc(N2CCN(C(=O)[C@H](CCC(=O)O)n3cc(CN)nn3)CC2)n1	11.3%	
O=C1CC(c2ccccc2)C(c2ccccc2)=NN1 (stereo not drawn)	-4.55%	
COc1ccc(CNCCc2ccc3c(c2)OCO3)c(OC)c1OC	13.6%	
COc1cccc(NC(=O)c2ccc(S(=O)(=O)N(C)C)cc2)c1	-9.93%	
C/C(=N/Nc1nc(-c2ccccc2)c(CC(=O)O)s1)c1ccccc1		12.6 µM (active)
Cc1ccc2c(c1)c1ncn(Cc3ccc(F)cc3)c(=O)c1n2C	-22.6%	
COc1ccc(/C=N/NC(=O)c2cccc(C(F)(F)F)c2)cc1	17.5%	
O=C(CSc1nnc(N2CCOCC2)n1-c1cccc(F)c1)N1CCN(c2ccccn2)CC1	2.86%	
CCOC(=O)c1ccc(NC(=O)Cn2cnc3cc(C)c(C)cc32)cc1		3.55 µM (active)
COc1ccccc1N(CC(=O)Nc1c(C)n(C)n(-c2ccccc2)c1=O)S(=O)(=O)c1ccccc1	-1.73%	
O=C(O)C(CCc1ccccn1)c1ccccc1 (stereo not drawn)	2.66%	
Cn1c(N)c(C(=O)COC(=O)/C=C/c2cccc(C(F)(F)F)c2)c(=O)n(C)c1=O	5.92%	
CCOC(=O)N1CCN(C(=O)COC(=O)c2cccc(S(C)(=O)=O)c2)CC1	-10.6%	
Cc1sc2ncnc(N3CCC(C(=O)Nc4nc5ccc(Cl)cc5s4)CC3)c2c1C	0.865%	
Cc1c(C(=O)Nc2ccccc2)sc2nc3n(c(=O)c12)CCCCC3	2.42%	
O=C(O)c1ccccc1N=N/C(=N/Nc1cc(S(=O)(=O)O)ccc1O)c1ccccc1	3.51%	
Nc1ccc(Nc2ccccc2)cc1	-12.8%	
O=c1c2c(nc3n1CCCCC3)sc1c(O)cccc12	-3.44%	
Cc1csc(=O)n1CC(=O)OCC(=O)N(CC(C)C)c1c(N)n(Cc2ccccc2)c(=O)[nH]c1=O	0.0195%	
O=C(N/N=C/c1ccc(O)c2ccccc12)c1cccnc1	0.147%	
O=C1CCCCC1Sc1ccc(Cl)cc1[N+](=O)[O-] (stereo not drawn)	11.8%	
